# Results as given in PubChem BioAssay.
# Values without a mark were called inactive. Activity calls are given as the source filed them. Unless noted, no stated cut-off is given here; in the data, active means inhibition above about 30%; inactive means the rest.
# How the values were obtained:
# [1] = target: Nuclear receptor coactivator 3 (Homo sapiens) (UniProt Q9Y6Q9); assay: SRC3 coactivator transcriptional activity inhibitors, confirmation, cell-based, luminescence, quadruplicate (AID 588792;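 active means mean inhibition over 43.08%, the solvent-only control mean plus 3 SD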;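 further: 0% = DMSO treated cells and 100% = gossypol at 36 µM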); details: HEK293 GAL4-SRC3 luciferase reporter, at 3.6 µM, hits give high values
# [2] = test system: transactivating tegument protein VP16 (Human herpesvirus 1), Gal4-VP16 luciferase reporter; assay: VP16 transactivation inhibitors, counter-screen for SRC3 inhibitor project, cell-based, luminescence, high throughput (AID 588794); details: mammalian cells, VP16-driven luciferase reporter luminescence; at 3.6 µM; hits give high values
# Sequence of Nuclear receptor coactivator 3 (Homo sapiens) (Q9Y6Q9 whole entry, looked up, the tested form may be a part): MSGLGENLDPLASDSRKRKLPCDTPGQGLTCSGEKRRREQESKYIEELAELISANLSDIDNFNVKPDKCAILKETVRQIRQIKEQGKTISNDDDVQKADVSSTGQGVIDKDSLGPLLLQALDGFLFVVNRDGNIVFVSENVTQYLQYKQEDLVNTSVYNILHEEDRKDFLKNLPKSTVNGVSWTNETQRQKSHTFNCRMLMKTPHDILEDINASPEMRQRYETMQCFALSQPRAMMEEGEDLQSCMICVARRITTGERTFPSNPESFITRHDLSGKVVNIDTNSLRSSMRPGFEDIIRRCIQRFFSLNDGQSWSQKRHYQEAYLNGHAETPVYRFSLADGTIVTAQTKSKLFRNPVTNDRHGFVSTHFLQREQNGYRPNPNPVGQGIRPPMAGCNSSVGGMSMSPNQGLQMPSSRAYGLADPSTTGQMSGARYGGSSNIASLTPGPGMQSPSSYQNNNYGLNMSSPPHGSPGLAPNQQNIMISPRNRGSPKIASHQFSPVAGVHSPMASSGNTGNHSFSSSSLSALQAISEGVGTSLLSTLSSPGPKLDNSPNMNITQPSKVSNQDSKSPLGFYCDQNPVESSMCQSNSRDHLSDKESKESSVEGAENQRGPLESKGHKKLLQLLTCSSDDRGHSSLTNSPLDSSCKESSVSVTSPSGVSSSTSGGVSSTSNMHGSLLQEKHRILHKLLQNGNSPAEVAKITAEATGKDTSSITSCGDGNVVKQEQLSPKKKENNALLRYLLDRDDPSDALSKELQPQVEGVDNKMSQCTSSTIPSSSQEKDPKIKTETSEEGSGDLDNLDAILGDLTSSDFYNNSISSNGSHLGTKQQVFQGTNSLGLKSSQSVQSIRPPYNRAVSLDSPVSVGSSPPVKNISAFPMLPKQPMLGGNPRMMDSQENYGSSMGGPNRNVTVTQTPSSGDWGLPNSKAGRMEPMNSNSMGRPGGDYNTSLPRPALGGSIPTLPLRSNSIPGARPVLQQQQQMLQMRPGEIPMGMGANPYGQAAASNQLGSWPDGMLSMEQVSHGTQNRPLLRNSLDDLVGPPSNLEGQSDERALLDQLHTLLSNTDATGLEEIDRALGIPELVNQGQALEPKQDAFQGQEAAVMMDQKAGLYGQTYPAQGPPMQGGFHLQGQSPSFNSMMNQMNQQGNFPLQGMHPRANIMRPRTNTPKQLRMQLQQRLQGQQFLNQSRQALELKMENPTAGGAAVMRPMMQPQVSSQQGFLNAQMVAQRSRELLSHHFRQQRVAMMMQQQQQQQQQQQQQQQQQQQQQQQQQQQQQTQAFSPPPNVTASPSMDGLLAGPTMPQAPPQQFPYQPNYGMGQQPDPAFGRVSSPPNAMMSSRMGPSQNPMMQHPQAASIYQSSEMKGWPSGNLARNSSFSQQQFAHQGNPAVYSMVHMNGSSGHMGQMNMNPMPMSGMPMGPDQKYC
Structure (SMILES),inhibition [1],inhibition [2]
COc1ccc(-c2nc(CSCC(=O)NCc3ccco3)c(C)o2)cc1,42.1%,-11.2%
Cc1ccc(C)c(S(=O)(=O)N2CCCCC2CCNC(=O)C(=O)NCc2ccncc2)c1 (stereo not drawn),0.55%,7.08%
CCOC(=O)c1c(C)[nH]c2c1-c1ccccc1C(=O)C2=O,95.1% (active),91.5% (active)
Cc1ccc(S(=O)(=O)NC(=O)c2cc(C)n(-c3ccccc3)c2C)cc1,-1.88%,-1.79%
COc1ccc(CN(C)C(=O)c2cccc(NC(=O)CC3SC(N4CCCCC4)=NC3=O)c2)c(OC)c1 (stereo not drawn),26.9%,30.3% (active)
Nc1nc(CCl)nc(N(c2ccccc2)c2ccccc2)n1,18.4%,15.9%
COc1ccc(OCCOCC(O)CN2CCOCC2)cc1 (stereo not drawn),-13.2%,-8.92%
CC(Oc1ccc(Cl)cc1)C(=O)NCCN1C(=O)S/C(=C\c2cccnc2)C1=O (stereo not drawn),4.29%,-2.64%
Nc1ccccc1-c1ccc([N+](=O)[O-])cc1,5.58%,33.1% (active)
CC(C)OC(=O)c1sc2nc(-c3ccccc3)ccc2c1N,23.7%,-2.61%
O=C(N/N=C/c1cc(Br)c(Br)s1)c1ccncc1,31.1%,18.5%
COc1cc(C2C(C#N)=C(SC)NC3=C2C(=O)CCC3)ccc1O (stereo not drawn),20.9%,14.7%
Cc1cc(C(=O)Nc2ccncc2)c(C)o1,8.35%,-9.44%
COc1ccc2nc(C(F)(F)Cl)c(C#N)c(N)c2c1,24%,-0.89%
Cc1ccc2[nH]c(C(=O)N/N=C/c3ccccc3O)c(C)c2c1,65.9% (active),67.7% (active)
COc1cc(C=CC(=O)c2ccccc2)cc(OC)c1OC,28.4%,30.1% (active)
O=C(CCN1CCN(c2ccccc2)CC1)Nc1ccc(Cl)cc1,3.39%,1.2%

Structure (SMILES),inhibition [1],inhibition [2]
Cc1nc2c(-c3ccc(F)cc3)cnn2c(N)c1-c1ccc(F)cc1,12%,9.51%
O=C(CCSc1ccc(Cl)cc1)N1CCN(c2ccc(O)cc2)CC1,3.85%,28%
CCN1C/C(=C/c2ccc(N3CCOCC3)cc2)C(=O)/C(=C/c2ccc(N3CCOCC3)cc2)C1,40.8%,22.6%
CCOc1ccc(CNC(=O)C2Cc3cc(S(=O)(=O)N4CCCC4)ccc3N2C(C)=O)cc1 (stereo not drawn),4.56%,8.25%
COc1ccc(/C=C(\C#N)C(=O)OCC(=O)N(C)C2CCS(=O)(=O)C2)cc1 (stereo not drawn),-1.8%,-11%
O=C(COc1ccc(Cl)cc1)Nc1ccc(C(=O)NCc2cccnc2)cc1,55.6% (active),-24.6%
CCc1cccc(CC)c1C(OC(C)=O)c1cccnc1 (stereo not drawn),-15.7%,-7.1%
FC(F)(F)c1cccc(NC(=S)N(CCCN2CCCC2)Cc2cccn2Cc2ccc(Cl)cc2)c1,-14.5%,0.12%
CCCC(C(=O)NC(C)(C)C)N(C(=O)c1snc(C(N)=O)c1N)c1ccc2c(c1)OCCO2 (stereo not drawn),15.9%,2.4%
COc1cc2[nH]c3c(Cl)ncnc3c2cc1OC,32.2%,16.2%
O=C(CCl)Nc1cccc(-c2cnc3ccccc3n2)c1,33.5%,13.8%
COc1cccc(/C=N/Nc2cc(-n3nc(C)cc3-c3ccccc3)ncn2)c1O,28.9%,-9.27%
COc1ccc(OC)c(N/C=C/C(=O)c2ccccc2)c1,44.8% (active),17.5%
O=C(OC1C2CCC1C1CN(CCc3ccccc3)CC12)c1ccccc1 (stereo not drawn),11.2%,18%
CSc1cccc(N/C(=N/S(=O)(=O)c2ccccc2)NN)c1,5.54%,0.02%
O=C(NCc1cccs1)C1CCN(S(=O)(=O)c2ccccc2F)CC1,0.65%,-0.48%
COc1cccc(C(=O)/C=C/c2ccc(OCC#N)c(OC)c2)c1,22.2%,23.2%
